# Measured values taken from the supplement of paper PMC3545927.
# Some of the results follow. No count for the full screen is at hand.
# B1: HC13 (peptide)
# chain: CAMEEESQHLAGNASASA
# B2: HC1927 (peptide)
# chain: CATTPCSGSFAGNASASA
# B3: HC1165 (peptide)
# chain: CAVSCQRGYKAGNASASA
# B4: FS-2491 (peptide)
# chain: CARFRRIRGEAGNASASA
# B5: FS-1116 (peptide)
# chain: CAEAYRSRRTAGNASASA
# B6: FS-646 (peptide)
# chain: CADHWRSRRTAGNASASA
# B7: FS-2666 (peptide)
# chain: CARFRRSRRTAGNASASA
# B8: HC2258 (peptide)
# chain: CAEVVTSTWTAGNASASA
# B9: HC1778 (peptide)
# chain: CAMEECSQHTAGNASASA
# B10: HC2295 (peptide)
# chain: CADHEVVTSTAGNASASA
# B11: HC2437 (peptide)
# chain: CASREVPCHRAGNASASA
# B12: HC56 (peptide)
# chain: CATTPTSGSWAGNASASA
# B13: HC2458 (peptide)
# chain: CAETEVPCHRAGNASASA
# B14: FS-2820 (peptide)
# chain: CARSSKDTSTAGNASASA
# B15: FS-3223 (peptide)
# chain: CARKNRSKNQAGNASASA
# B16: FS-1932 (peptide)
# chain: CARSPRSASTAGNASASA
# B17: FS-3178 (peptide)
# chain: CAWSKRSLSQAGNASASA
# B18: FS-3089 (peptide)
# chain: CARSPRGVLRAGNASASA
# B19: FS-1931 (peptide)
# chain: CARSKRSPGGAGNASASA
# B20: FS-1973 (peptide)
# chain: CARSKRSKNQAGNASASA
# B21: FS-2183 (peptide)
# chain: CARSKRSLSCAGNASASA
# B22: HC1683 (peptide)
# chain: CAMAECSQHLAGNASASA
# B23: HC1366 (peptide)
# chain: CAEANAEDVVAGNASASA
# B24: HC1042 (peptide)
# chain: CAKHMWNFISAGNASASA
# B25: HC317 (peptide)
# chain: CAITGHRMAWAGNASASA
# B26: HC413 (peptide)
# chain: CAPVYCFTPSAGNASASA
# B27: FS-3206 (peptide)
# chain: CARSKRDPIIAGNASASA
# B28: FS-2809 (peptide)
# chain: CARSKRCSCSAGNASASA
# B29: FS-3091 (peptide)
# chain: CARSPRSPPGAGNASASA
# B30: FS-3098 (peptide)
# chain: CARSSRSPPGAGNASASA
# B31: FS-3074 (peptide)
# chain: CARSARSPPGAGNASASA
# B32: FS-2184 (peptide)
# chain: CARSKRSSSHAGNASASA
# B33: FS-1869 (peptide)
# chain: CARSKRNIIGAGNASASA
# B34: FS-3087 (peptide)
# chain: CARSLREFEEAGNASASA
# B35: FS-2320 (peptide)
# chain: CARYQRSHDDAGNASASA
# B36: FS-311 (peptide)
# chain: CAVPPRYPRDAGNASASA
# B37: FS-2538 (peptide)
# chain: CARYPRDVRDAGNASASA
# B38: FS-2850 (peptide)
# chain: CARYPRNVEEAGNASASA
# B39: FS-2803 (peptide)
# chain: CARRWREVEEAGNASASA
# B40: HC2463 (peptide)
# chain: CAATPCSAHLAGNASASA
# B41: HC728 (peptide)
# chain: CARHADVIPVAGNASASA
# B42: HC1032 (peptide)
# chain: CAAEVIAPAVAGNASASA
# Target: furin, P09958
# Experiment: furin cleavage Z-score vs untreated control; higher = more cleavage, active = 3.5 or more, inactive = 1 or less, 8 variable residues between constant flanks
# In short: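 Read counts from sequencing released DNA gave abundance for each bead-bound 8-mer peptide–cDNA fusion cut by purified furin over 7.5, 15 or 30 min. The cleavage Z-score compares log counts with furin-free reactions after lowess adjustment and median absolute deviation scaling.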
# 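Further: purified furin at 1:10 enzyme:substrate in 50 mM HEPES pH 7.5.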
# furin, P09958, sequence (P09958 whole entry): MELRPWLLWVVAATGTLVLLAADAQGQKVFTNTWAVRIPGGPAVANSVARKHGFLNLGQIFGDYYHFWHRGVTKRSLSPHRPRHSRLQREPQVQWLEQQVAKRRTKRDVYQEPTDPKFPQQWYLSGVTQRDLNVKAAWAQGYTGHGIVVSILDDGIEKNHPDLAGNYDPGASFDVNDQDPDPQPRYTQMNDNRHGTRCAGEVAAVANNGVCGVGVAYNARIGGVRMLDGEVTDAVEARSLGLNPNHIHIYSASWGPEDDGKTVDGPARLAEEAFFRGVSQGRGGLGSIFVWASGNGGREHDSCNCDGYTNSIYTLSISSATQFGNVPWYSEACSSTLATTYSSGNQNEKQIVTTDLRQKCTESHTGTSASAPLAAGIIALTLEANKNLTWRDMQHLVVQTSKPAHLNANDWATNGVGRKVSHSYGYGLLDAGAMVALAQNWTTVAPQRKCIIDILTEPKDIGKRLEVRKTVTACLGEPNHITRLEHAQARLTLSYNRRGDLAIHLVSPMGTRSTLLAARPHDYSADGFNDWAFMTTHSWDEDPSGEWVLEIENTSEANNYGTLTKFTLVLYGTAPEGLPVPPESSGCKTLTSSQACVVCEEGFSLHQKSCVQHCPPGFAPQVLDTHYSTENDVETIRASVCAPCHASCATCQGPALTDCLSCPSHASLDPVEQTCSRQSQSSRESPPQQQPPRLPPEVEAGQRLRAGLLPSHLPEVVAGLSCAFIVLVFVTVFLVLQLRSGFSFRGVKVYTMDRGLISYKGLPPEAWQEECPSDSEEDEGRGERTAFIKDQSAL
Sequence,furin cleavage Z-score (7.5 min),furin cleavage Z-score (15 min),furin cleavage Z-score (30 min)
B1,1.19,0.958 (inactive),0.124 (inactive)
B2,-0.645 (inactive),-1.19 (inactive),0.309 (inactive)
B3,-0.75 (inactive),0.637 (inactive),1.1
B4,-0.28 (inactive),-0.376 (inactive),-0.341 (inactive)
B5,1.35,1.26,3.71 (active)
B6,2.11,1.9,3.67 (active)
B7,7.49 (active),8.92 (active),6.66 (active)
B8,2.11,-0.469 (inactive),0.353 (inactive)
B9,-0.696 (inactive),1.17,0.869 (inactive)
B10,0.352 (inactive),-1.49 (inactive),1.29
B11,0.554 (inactive),0.537 (inactive),0.935 (inactive)
B12,-1.1 (inactive),-0.337 (inactive),-0.847 (inactive)
B13,0.00837 (inactive),0.231 (inactive),0.879 (inactive)
B14,-0.514 (inactive),-1.51 (inactive),-0.361 (inactive)
B15,0.698 (inactive),-0.524 (inactive),0.1 (inactive)
B16,4.66 (active),5.46 (active),7.33 (active)
B17,0.451 (inactive),1.67,2.52
B18,-0.934 (inactive),-0.739 (inactive),-0.752 (inactive)
B19,9.79 (active),8.88 (active),8.01 (active)
B20,5.82 (active),7.57 (active),6.19 (active)
B21,1.81,2.42,5.07 (active)

Sequence,furin cleavage Z-score (7.5 min),furin cleavage Z-score (15 min),furin cleavage Z-score (30 min)
B22,0.693 (inactive),-0.153 (inactive),0.354 (inactive)
B23,0.916 (inactive),-1.42 (inactive),-0.854 (inactive)
B24,-0.105 (inactive),-0.376 (inactive),-0.363 (inactive)
B25,-0.992 (inactive),-0.446 (inactive),-1.11 (inactive)
B26,0.856 (inactive),1.3,0.586 (inactive)
B27,-1.19 (inactive),0.347 (inactive),1.06
B28,0.463 (inactive),-0.402 (inactive),1.36
B29,2.88,4.13 (active),4.13 (active)
B30,-0.0484 (inactive),0.711 (inactive),1.37
B31,-0.433 (inactive),-0.609 (inactive),-0.311 (inactive)
B32,7.92 (active),8.7 (active),6.8 (active)
B33,6.5 (active),8.47 (active),8.95 (active)
B34,-2.22 (inactive),0.955 (inactive),0.853 (inactive)
B35,0.707 (inactive),-0.328 (inactive),0.764 (inactive)
B36,5.8 (active),6.12 (active),6.06 (active)
B37,8.26 (active),9.51 (active),6.93 (active)
B38,4.99 (active),7.34 (active),7.13 (active)
B39,-0.554 (inactive),-1.56 (inactive),0.0666 (inactive)
B40,0.828 (inactive),1.41,1.31
B41,-2.29 (inactive),-0.0929 (inactive),-1.98 (inactive)
B42,-0.225 (inactive),-0.402 (inactive),-0.162 (inactive)
